In ChEMBL document CHEMBL1157539, “Thousands of chemical starting points for antimalarial lead identification” (Nature, 2010):

Key:
Assay type in all cases: functional
[1] = test system: Plasmodium falciparum; assay: GSK_TCMDC: Inhibition of Plasmodium falciparum 3D7 in whole red blood cells, using parasite LDH activity as an index of growth. Test compounds present at 2uM
[2] = test system: Plasmodium falciparum; assay: GSK_TCMDC: Inhibition of Plasmodium falciparum Dd2 in whole red blood cells, using parasite LDH activity as an index of growth. Test compounds present at 2uM
[3] = test system: HepG2; assay: GSK_TCMDC: Percent inhibition of human HepG2 cell line. Test compounds present at 10uM.

SMILES | Inhibition [1] [%] | Inhibition [2] [%] | Inhibition [3] [%]
O=c1cc(NCCCNCc2cccc(C(F)(F)F)c2Cl)[nH]c2ccccc12 | 94 | 24 | 0
Cc1cc(N2CCN(CC3CCN(C)CC3)CC2)nc(Nc2ccc(Cl)cc2)n1 | 99 | 89 | 20
CCNC(=O)Nc1cccc(-c2cccc(-c3nc4cc(C(F)(F)F)ccc4[nH]3)c2)c1 | 91 | 32 | 50
CSc1ccc(CN2CCC(NC(=O)c3ccc(-c4cccc(Cl)c4)s3)CC2)cc1.O=C(O)C(F)(F)F | 86 | 19 | 75
COc1ccc(CCn2c(=N)c(C(=O)NCc3cccnc3)cc3c(=O)n4cccc(C)c4nc32)cc1 | 92 | 12 | 5
O=C(NC1CCN(CCCc2ccccc2)CC1)c1ccc(-c2cccc(C(F)(F)F)c2)s1.O=C(O)C(F)(F)F | 95 | 47 | 93
FC(F)(F)c1ccc(NC(=S)N2CCC(CCN3CCC(c4c[nH]c5ccccc45)CC3)CC2)cc1 | 98 | 37 | 44
Cc1c[nH]c2ccc(/C=C/C(=O)NC3CCC(CCN4CCc5ccc(C#N)cc5CC4)CC3)cc12.Cl (stereo not given) | 100 | 91 | 9
CCC1CN2CCc3c([nH]c4ccccc34)C2CC1CC1NCCc2cc(OC)c(OC)cc21.Cl (stereo not given) | 100 | 83 | 26
CCn1c(SC)nnc1C1CCCN(CC(=O)Nc2nc3ccc(OC)cc3s2)C1 (stereo not given) | 97 | 81 | 0
